Assay results reported in PubChem BioAssay (Tox21).
Where “and” joins values, the source holds several entries; their conditions need not be identical. Identical values can stand only once. Results filed as inconclusive are left out. Where a call stands in place of a potency, no number is given. More than one record can exist for a structure, and the calls need not agree. Calls of active or inactive are those of the source. Calls follow the shape of the dose curve; as a rule, active = well fitted activation curve with a large enough effect in the repeat runs; inconclusive = weak or mixed curves; inactive = flat fitted curve, though single readings scatter.

Experiment: A CellTox Green Cytotoxicity Assay to monitor cytotoxicity in HepG2 cells - 8 hour (AID 1224890); also: nearly all actives have a fitted effect of over 45% in size
Conditions: CellTox Green fluorescence; series mostly up to 76.8 µM
Description: National Center for Advancing Translational Sciences [NCATS]
NIH Chemical Genomics Center [NCGC]
U.S. Environmental Protection Agency [EPA]
National Institutes of Environmental Health Sciences [NIEHS]
National Toxicology Program [NTP]
Cell-based models are critical for drug discovery. Determining the natural cytotoxic effects resulting from test compounds is an essential research activity. A CellTox Green Cytotoxicity Assay to monitor cytotoxicity in real time of continues cell culture during 40 hours of the compound treatment was used to screen Tox21 10K library compounds in HepG2 cells. CellTox Green Cytotoxicity Assay is a nonlytic, homogeneous, biofluorescent method to measure cytotoxicity in cell culture after experimental manipulation. The assay system uses a proprietary asymmetric cyanine dye that is excluded from viable cells but preferentially stains the dead cell's DNA. […] Viable cells produce no appreciable increases in fluorescence. Therefore, the fluorescence signal produced by the binding interaction with dead cell DNA is proportional to cytotoxicity.
The mixture of HepG2 cell suspension and reagents were dispensed at 600cells/6 ul/well in 1536-well tissue culture treated black solid bottom plates using a Multidrop dispenser. After the assay plates were incubated at a 37 C/5% CO2 incubator for 5 hours, 23 nL of compounds dissolved in DMSO, positive and negative controls was transferred to the assay plate by a pintool work station. The plates were incubated at 37 C for 40 hours. The fluorescence intensity were measured at 0h, 8h, 16h, 24h, 32h and 40h time points using ViewLux plate reader during compound treatment.
Potency is read from the fitted curve at half-maximal effect.

SMILES	Potency
CC(C)=C[C@@H]1[C@@H](C(=O)OCc2coc(Cc3ccccc3)c2)C1(C)C	inactive
O=[N+]([O-])c1ccc([As](=O)(O)O)cc1	inactive
C1CN2CCN1CC2	inactive and 24.5 µM (active)
CN(C)N=O	inactive
C=CC(N)=O	inactive
NCCc1ccc(O)cc1	inactive
C=CCO	inactive and 27.5 µM (active)
Cc1ccc([N+](=O)[O-])cc1C	inactive
CC(NC(C)(C)C)C(=O)c1cccc(Cl)c1 (stereo not given)	inactive
CCC12COCN1COC2	inactive
CCCCCOC(=O)c1ccccc1C(=O)OCCCCC	inactive
Cc1ccc(N)cc1Cl	inactive
COC(=O)NS(=O)(=O)c1ccc(N)cc1	inactive
[N-]=[N+]=[N-]	inactive
CCN(CC)c1ccccc1	inactive
CC(C)N1C(=O)c2ccccc2NS1(=O)=O	inactive
CC(C)OC(=O)Nc1ccccc1	inactive
O=[N+]([O-])c1ccccc1	inactive
CC(C#N)CCC#N (stereo not given)	inactive
CCCCN(CCCC)SN(C)C(=O)Oc1cccc2c1OC(C)(C)C2	inactive

SMILES	Potency
CCOC(=O)c1ccccc1C(=O)OCC	inactive
O=S(=O)(c1ccc(O)cc1)c1ccc(O)cc1	inactive
CN=C=S	inactive
CC(=O)C=C(C)C	inactive
CCNc1nc(NC(C)C)nc(SC)n1	inactive
Cc1cccc([N+](=O)[O-])c1	inactive
c1ccc(-c2ccccc2)cc1	inactive
O=c1[nH]c(=O)[nH]c(=O)[nH]1	inactive
CNC(=O)Oc1ccccc1OC(C)C	inactive
CC(C)(C)C(O)(CCc1ccc(Cl)cc1)Cn1cncn1 (stereo not given)	inactive
C#CCN(C)[C@H](C)Cc1ccccc1	inactive
CON(C)C(=O)Nc1ccc(Cl)c(Cl)c1	inactive
CN(C)[C@@H]1C(=O)C(C(N)=O)=C(O)[C@@]2(O)C(=O)C3=C(O)c4c(O)cccc4[C@@](C)(O)[C@H]3C[C@@H]12	inactive
Cn1cc(-c2ccccc2)c(=O)c(-c2cccc(C(F)(F)F)c2)c1	inactive
CCOP(=S)(OCC)SCCSCC	inactive
C1CC2OC2CC1C1CO1 (stereo not given)	inactive
CCCN(CCC)c1c([N+](=O)[O-])cc(C(F)(F)F)cc1[N+](=O)[O-]	inactive
Clc1ccc(Cl)cc1	inactive
Oc1ccccc1Cl	inactive
C=C(C)CCl	inactive
